Assay results published in the OligoGym collection.

target: XKR5; assay: pooled miR-30 sensor sort-seq; sequence = guide strand; details: shRNA
Note: reference of the scale not given here.

| Sequence | sensor-assay potency score (higher = more potent) |
| --- | --- |
| TAGCAGACAATTTTGACTGGAA | 0.477 |
| TGATCTTAGACACATTTCCTGT | -0.718 |
| TAAGTTATTCTACTATTCCTTT | -0.571 |
| TTGATCTTAGACACATTTCCTG | 0.217 |
| TAGTGTCTCACATTGAATGGAA | -0.0169 |
| TTCTCTAATAAATATAGTGTAT | -1.07 |

target: XKRX; assay: as above; details: shRNA

| Sequence | sensor-assay potency score (higher = more potent) |
| --- | --- |
| TTATCTTTGGCTAGATCTCTGT | -0.472 |
| TAGCACAACTCTACCCAGGGGA | 0.12 |
| TAAATGGAAAAGTAAATCGGGG | -0.48 |
| TAAACTCTGTCCATTGTCGAGG | -0.536 |
| TTCTCTACCAACCTCACACTAT | -0.943 |
| TAACAGAGAGCTAATCTGCTTG | 0.29 |
| TAGTCTACTACATTATGGGTGA | -0.472 |
| TTCAGTAACACTTTCACTCCAA | 0.565 |
| TCTATTAGCATCTTCTTTCGGG | 0.547 |
| TAGTCATCGTACTTGATCTGGA | 0.135 |
| TAAGTTTCACTATTCTTTCGAT | 0.293 |
| AATACCATTAGCACAACTCTAC | -0.637 |

target: YAP1; assay: as above; details: shRNA

| Sequence | sensor-assay potency score (higher = more potent) |
| --- | --- |
| TTAGCCTGAAAACTGCAACTGG | -0.22 |
| TTGGTTGATAGTATCACCTGTA | 0.588 |
| TTAAGGAAAGGATCTGAGCTAT | -0.559 |
| TGTTGTTGTCTGATCGATGTGA | 0.751 |
| TGTTGAACAAACTAAATGCTGT | 0.164 |
| TGCTGTGACATGAAGCATCTGA | 0.636 |
| TTTGGTTGATAGTATCACCTGT | 0.841 |
| TAAAGTATCTTGCTGGACGTTT | -0.0595 |
| ATCTTTTTCTGTATTAGCCTGA | 0.428 |
| TTAAGAAGTATCTCTGACCAGA | 0.035 |
| TTGAACAAACTAAATGCTGTGA | 0.444 |
| TACATTAACAGCAGCAATGGAC | -0.672 |

target: YARS; assay: as above; details: shRNA

| Sequence | sensor-assay potency score (higher = more potent) |
| --- | --- |
| TACACATCTAGTGTGTACTCTT | -0.195 |
| TTCTTCACATCCTCCTTCCGAT | -0.429 |
| TTCTCGAAGACTTTCTTCTTGG | -0.635 |
| TTTTGCTGCCTGTTAATCCTGG | -0.733 |
| TTTTAAATACTCTTCATCCAAA | -1.12 |
| TCGTAGGATCACAAACTCGGAC | -0.717 |
| TATAGAAGCACACAGAAGCATG | -1.29 |
| TCTAGTGTGTACTCTTTGCTGA | 0.0358 |
| TTCTCATAGTAACTGACTCGGA | -0.794 |
| TTGAATAGCCAAGTGCAGGGAG | 0.352 |
